Molecules are shown by their SMILES. Several values for one entry are separate records, joined by “and”; a condition that tells them apart may be missing. Identical values can stand only once. Screen size: about 94,000 compounds; about 2,100 (2.2%) were called active. Rule as the data show it: active = activity change below about -80%; inconclusive = no clear call, values can overlap the other calls; inactive = above that. Only a selection was taken, and actives are over-represented in it overall.

The nature of this assay: P. falciparum Dd2 growth inhibitors, primary screen, SYBR Green fluorescence, single dose replicates (AID 1159554). The settings on record: 72 h, at 10 µM, active compounds read low.
In the case of `COc1ccc2c3c(n(C)c2c1)[C@@H](CO)N(Cc1ccccc1)CC31CN(C(=O)C2CC2)C1`, the activity change is -20.3% (inactive).

Turning to `C[C@H](CO)N1C[C@H](C)[C@H](CN(C)C(=O)C2CC2)Oc2ncc(C#Cc3ccccc3)cc2C1=O`, the activity change was -17.2% (inactive). With `COc1ccccc1NC(=O)N1CC(=O)N2[C@@H](CO)[C@H](c3ccc(C#CC4CC4)cc3)[C@@H]2C1`, the activity change was -3.54% (inactive).

Take `CO[C@H]1CN(C)C(=O)c2ccc(NC(=O)Nc3ccc4c(c3)OCO4)cc2OC[C@H](C)NC[C@H]1C`: the activity change was 0.516% (inactive).

As to `COCC(=O)N1C[C@@H](C)[C@H](OC)CN(C)C(=O)c2ccc(NC(=O)c3ccc(F)cc3)cc2OC[C@H]1C`, the activity change was 12.6% (inactive). The same measure for `C[C@H]1CN([C@@H](C)CO)C(=O)Cc2cc(NC(=O)Nc3cccc4ccccc34)ccc2O[C@H]1CN(C)CC1CC1`: -71.1% (inactive); for `COc1ccccc1S(=O)(=O)N1CC[C@@H]2[C@H](CO)Nc3ccc(-c4ccccc4F)cc3[C@@H]21`: -2.28% (inactive); for `COc1ccc(C#Cc2ccc([C@H]3[C@@H](CO)N4CCCCN(C(=O)Nc5ccccc5)C[C@H]34)cc2)cc1`: -69.3% (inactive). On to `O=C(C[C@H]1CC[C@H]2NC[C@@H](O)COC[C@@H]2O1)NCCN1CCCC1`, for which the activity change is 9.89% (inactive). With `COc1ccc2c3c([nH]c2c1)[C@@H](CO)N(C(=O)C1CC1)CC31CCN(Cc2nccs2)CC1`, the activity change is -26.9% (inactive). For `COc1cccc(C#Cc2ccc([C@H]3[C@@H](CO)N(C(=O)c4ccccn4)[C@H]3C#N)cc2)c1`, the activity change is -92% (active). On to `Cc1ccc(S(=O)(=O)N(C)C[C@@H]2OCCCC[C@@H](C)Oc3ccc(NS(=O)(=O)c4ccccc4)cc3C(=O)N([C@H](C)CO)C[C@@H]2C)cc1`, for which the activity change is -57.4% (inactive). In the case of `COc1ccc2c3c([nH]c2c1)[C@@H](CO)N(Cc1ccccc1OC)CC31CCN(C)CC1` it was 35.1% (inactive); in that of `CCCC(=O)Nc1ccc2c(c1)C(=O)N(C)C[C@H](OC)[C@H](C)CN(CCc1ccccc1)[C@H](C)CO2`, -14.1% (inactive).

Turning to `C[C@@H]1CN([C@@H](C)CO)C(=O)c2cccc(NC(=O)Nc3cccc4ccccc34)c2O[C@H]1CN(C)S(=O)(=O)c1ccccc1`, the activity change was -19.1% (inactive). In the case of `CO[C@@H]1CN(C)C(=O)c2ccc(NS(C)(=O)=O)cc2OC[C@@H](C)N(C(=O)CC2CC2)C[C@@H]1C`, the activity change is 16.2% (inactive). For `CO[C@@H]1CN(C)C(=O)c2cc(NC(=O)Nc3ccc(F)cc3)ccc2OC[C@@H](C)NC[C@@H]1C`, the activity change was 13.3% (inactive). For the molecule `C[C@@H]1CCCCO[C@H](CN(C)C(=O)Nc2cccc3ccccc23)[C@@H](C)CN([C@@H](C)CO)C(=O)c2cc(NC(=O)Nc3ccc(F)cc3)ccc2O1`, the activity change is -88.2% (active). Turning to `CNC(=O)C[C@H]1CC[C@H]2[C@H](COc3ccc(NC(=O)c4cccc(F)c4)cc3C(=O)N2C)O1`, the activity change is 1.45% (inactive) and 0.97% (inactive). With `COCCNC(=O)[C@@H]1[C@@H](CO)[C@@H]2Cn3c(ccc(-c4ccccc4F)c3=O)[C@@H]2N1C(=O)C1CC1`, the activity change is 7.64% (inactive). The same measure for `COc1ccc(S(=O)(=O)N(C)C[C@H]2Oc3c(NC(=O)CCCCCC(=O)Nc4ccccc4N)cccc3C(=O)N([C@H](C)CO)C[C@H]2C)cc1`: -89.5% (active); for `C[C@@H]1CCCCO[C@H](CN(C)C(=O)NC2CCCCC2)[C@H](C)CN([C@H](C)CO)C(=O)c2cc(NC(=O)Nc3ccc(F)cc3)ccc2O1`: -85.2% (active). Take `COc1ccc(NC(=O)N(C)C[C@H]2Oc3c(NC(=O)NC(C)C)cccc3C(=O)N([C@@H](C)CO)C[C@H]2C)cc1`: the activity change was -84.2% (active). Regarding `C[C@H](O)C#Cc1ccc2c(c1)O[C@@H](CN(C)C(=O)C1CC1)[C@H](C)CN([C@H](C)CO)S2(=O)=O`, the activity change was 2.01% (inactive).

With `CO[C@H]1CN(C)C(=O)c2ccc(NC(=O)C3CC3)cc2OC[C@@H](C)N(C)C[C@H]1C`, the activity change is 24.8% (inactive).

As to `C[C@@H]1CN([C@H](C)CO)C(=O)c2cc(NC(=O)Nc3ccccc3)ccc2O[C@@H](C)CCCCO[C@H]1CN(C)Cc1ccc(C(F)(F)F)cc1`, the activity change is -85.7% (active). In the case of `O=C(C1CCCC1)N1[C@@H](CO)[C@@H](c2ccccc2)C12CN(Cc1ccc(F)cc1)C2`, the activity change is -28% (inactive). Turning to `C[C@@H]1CN([C@H](C)CO)S(=O)(=O)c2ccc(C#CC3CC3)cc2O[C@H]1CN(C)Cc1ccccc1F`, the activity change is -16.8% (inactive). `CC(C)NC(=O)N(C)C[C@H]1OCc2ccccc2-c2c(n(C)c3ccccc23)C(=O)N([C@H](C)CO)C[C@@H]1C`: the activity change is 32.6% (inactive). Turning to `O=C(c1ccccn1)N1CC(=O)N2[C@H](CO)[C@H](c3ccc(C#CCc4ccccc4)cc3)[C@H]2C1`, the activity change is -46.8% (inactive). With `COc1ccc2c3c(n(C)c2c1)[C@H](CO)N(CC1CCCCC1)CC31CCN(Cc2nccs2)CC1`, the activity change is -91% (active). As for `C[C@H]1CCCCO[C@H](CN(C)S(=O)(=O)c2ccc(F)cc2)[C@@H](C)CN([C@@H](C)CO)C(=O)c2cc(NS(=O)(=O)c3cn(C)cn3)ccc2O1`, the activity change was 9.89% (inactive). On to `C[C@H](O)C#Cc1cnc2c(c1)C(=O)N([C@@H](C)CO)C[C@H](C)[C@@H](CN(C)C(=O)c1ccccc1)O2`, for which the activity change is 20.4% (inactive). The same measure for `O=C(Nc1ccccc1F)N1CC(=O)N2[C@@H](CO)[C@H](c3ccc(C#CC4CCCC4)cc3)[C@@H]2C1`: -8.5% (inactive); for `COc1ccccc1CNC(=O)C[C@H]1CC[C@@H]2[C@H](COC[C@H](O)CN2Cc2ccccc2)O1`: 6.62% (inactive); for `COc1ccc2c3c(n(C)c2c1)[C@@H](CO)N(Cc1ccncc1)CC31CN(C(=O)Nc2cccc(F)c2)C1`: -46.3% (inactive). For `Cc1noc(C)c1NC(=O)Nc1ccc2c(c1)C(=O)N([C@H](C)CO)C[C@H](C)[C@H](CN(C)Cc1ccc(Oc3ccccc3)cc1)O2`, the activity change was -39.9% (inactive). For the molecule `Cc1cc(C(=O)Nc2cccc3c2O[C@@H](CN(C)Cc2ccc(C(=O)O)cc2)[C@H](C)CN([C@@H](C)CO)C3=O)n(C)n1`, the activity change was 6.12% (inactive). Turning to `C/C=C/c1ccccc1[C@H]1[C@@H](C#N)N(c2nc(CC)cs2)[C@@H]1CO`, the activity change is -82.9% (active). `O=C(Cc1ccncc1)N1C[C@@H]2N[C@H](C1)C2c1ccc(-c2ccc(F)cc2)cc1` (some centres undefined): the activity change is -75.3% (inactive). `COc1ccc2c3c([nH]c2c1)[C@H](CO)N(C(=O)Nc1ccc(F)cc1)CC31CCN(C(=O)c2ccccn2)CC1`: the activity change was -79.3% (inactive). For the molecule `CNC[C@H]1Oc2cc(C#Cc3ccccn3)ccc2S(=O)(=O)N([C@H](C)CO)C[C@@H]1C`, the activity change is -6.84% (inactive).

As to `Cc1ccccc1S(=O)(=O)N1[C@@H](C#N)[C@H](c2ccccc2)[C@@H]1CO`, the activity change was 20.4% (inactive).

On to `COc1ccc(S(=O)(=O)N(C)C[C@H]2OCCCC[C@H](C)Oc3ccc(NC(=O)CCC(F)(F)F)cc3C(=O)N([C@@H](C)CO)C[C@@H]2C)cc1`, for which the activity change is -55.8% (inactive). In the case of `Cc1ccc(S(=O)(=O)Nc2ccc3c(c2)C(=O)N([C@H](C)CO)C[C@H](C)[C@@H](CN(C)Cc2ccccc2)OCCCC[C@H](C)O3)cc1` it was 30% (inactive). As for `C[C@@H]1CN([C@@H](C)CO)S(=O)(=O)c2ccc(C#Cc3ccccc3)cc2O[C@@H]1CN(C)C(=O)C1CC1`, the activity change is -82.5% (active). The same measure for `C[C@H]1CN([C@@H](C)CO)C(=O)c2c(c3ccccc3n2C)-c2ccccc2CO[C@H]1CN(C)S(=O)(=O)c1ccc(C#N)cc1`: -85.2% (active). With `COc1ccc(NC(=O)Nc2ccc3c(c2)C(=O)N([C@@H](C)CO)C[C@H](C)[C@H](CN(C)S(=O)(=O)c2ccccc2)OCCCC[C@@H](C)O3)cc1`, the activity change was -87.4% (active). As for `C[C@H]1CN([C@@H](C)CO)C(=O)c2cccc(NC(=O)c3ccc(-c4nccs4)cc3)c2O[C@H]1CN(C)Cc1ccc(C(=O)O)cc1`, the activity change was 24% (inactive). In the case of `C[C@@H]1CN([C@@H](C)CO)C(=O)c2cccc(NC(=O)c3cnccn3)c2O[C@H]1CN(C)Cc1ccc(C(=O)O)cc1`, the activity change is -5.79% (inactive).

As to `CO[C@@H]1CN(C)C(=O)c2cc(NC(=O)NC3CCCC3)ccc2OC[C@H](C)NC[C@H]1C`, the activity change was 14.4% (inactive). Consider `COc1cccc(NC(=O)C[C@H]2CC[C@@H]3[C@@H](COc4ccc(NC(=O)C5CCOCC5)cc4C(=O)N3C)O2)c1`, for which the activity change was 15.2% (inactive). In the case of `CCCNC(=O)N1C[C@H](C)[C@@H](OC)CN(C)C(=O)c2ccc(NC(=O)CC)cc2OC[C@@H]1C` it was 52.7% (inactive).

Turning to `COc1ccc2c3c([nH]c2c1)[C@@H](CO)N(Cc1ccncc1)CC31CN(C(=O)CN(C)C)C1`, the activity change was -8.59% (inactive). Take `C/C=C/c1ccccc1[C@H]1[C@@H](C#N)N(C(C)=O)[C@@H]1CO`: the activity change was 7.51% (inactive). In the case of `C[C@H](CO)N1C[C@H](C)[C@@H](CN(C)Cc2ccc(Cl)c(Cl)c2)Oc2ccc(NC(=O)Nc3ccc(C(F)(F)F)cc3)cc2CC1=O` it was -87.2% (active). Consider `COCC(=O)N1CC2(C1)CN(Cc1ccccc1F)[C@@H](CO)c1[nH]c3cc(OC)ccc3c12`, for which the activity change is -88.4% (active). In the case of `COc1ccc(NC(=O)Nc2ccc3c(c2)C(=O)N([C@H](C)CO)C[C@@H](C)[C@H](CN(C)C(=O)Nc2ccc(C(F)(F)F)cc2)OCCCC[C@@H](C)O3)cc1` it was -69% (inactive); in that of `COc1ccc2c3c([nH]c2c1)[C@H](CO)N(Cc1nccs1)CC31CCN(C(=O)C2CCC2)CC1`, -50% (inactive).

`CO[C@H]1CN(C)C(=O)c2cc(NS(=O)(=O)c3ccccc3)ccc2OC[C@@H](C)N(Cc2nccs2)C[C@@H]1C`: the activity change is -8.31% (inactive). On to `COc1cccc(-c2ccc([C@@H]3[C@@H](C#N)N(C(=O)c4ccccn4)[C@H]3CO)cc2)c1`, for which the activity change is -35.5% (inactive).

Consider `Cc1noc(C)c1NC(=O)N(C)C[C@H]1Oc2ccc(NC(=O)Cn3cnnn3)cc2CC(=O)N([C@H](C)CO)C[C@@H]1C`, for which the activity change was 26.5% (inactive). As for `CCNC(=O)C[C@@H]1C=C[C@@H](NC(=O)C2CCOCC2)[C@@H](CO)O1`, the activity change was 2.77% (inactive).

The values above are taken from PubChem BioAssay AID1159554 (Broad Institute, 2015).
